Several values for one entry are separate records, joined by “and”; a condition that tells them apart may be missing. Equal values may be shown once. Results filed as inconclusive are left out. Where a call stands in place of a potency, no number is given. Activity calls are given as the source filed them. Calls come from the whole dose curve; as a rule, active = well fitted inhibition curve with a large enough effect in the main read-out, with a control signal flat; inconclusive = small, poorly fitted or top-dose-only effect, or a change in a side signal; inactive = flat fitted curve, though single readings scatter.
Potency is the fitted concentration of half-maximal effect.

Chain of Neuropeptide S receptor (Homo sapiens) (Q6W5P4 whole entry, looked up): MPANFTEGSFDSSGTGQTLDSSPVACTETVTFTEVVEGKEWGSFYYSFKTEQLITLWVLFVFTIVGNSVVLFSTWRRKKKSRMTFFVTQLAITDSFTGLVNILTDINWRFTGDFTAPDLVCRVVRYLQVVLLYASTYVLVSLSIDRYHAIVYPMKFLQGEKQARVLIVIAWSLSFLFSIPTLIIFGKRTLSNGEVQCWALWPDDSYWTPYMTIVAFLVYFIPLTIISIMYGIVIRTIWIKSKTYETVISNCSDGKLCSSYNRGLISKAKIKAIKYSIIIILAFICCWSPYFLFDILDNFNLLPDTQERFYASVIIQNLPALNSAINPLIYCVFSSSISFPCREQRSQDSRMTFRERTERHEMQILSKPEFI

The assay deals with Neuropeptide S receptor (Homo sapiens) (UniProt Q6W5P4). The experiment in a line: Confirmation Concentration-Response Assay for Antagonists of the Neuropeptide S Receptor: cAMP Signal Transduction. As to conditions: CHO-NPSR cells, cAMP TR-FRET, antagonist mode; series mostly up to 22.3 µM. The source says:
NIH Chemical Genomics Center [NCGC] NIH Molecular Libraries Probe Production centers Network [MLPCN] MLPCN Grant: X01-DA026210-01 Assay Submitter (PI): Heilig, Markus Alexander NCGC Assay Overview: Neuropeptide S receptor (NPSR), previously known as GPR154, is a recently de-orphanized G protein coupled receptor. Its endogenous ligand is the 20 amino acids peptide Neuropeptide S (NPS). […] NPS and its receptor are found in various tissues. Specifically they are highly expressed in brain areas that have been implicated in modulation of arousal, stress and anxiety. Central administration of NPS in mice produces an unusual profile of activity by inducing wakefulness and arousal, while at the same time suppressing anxiety. Therefore, NPSR may represent a novel drug target for the treatment of sleep and anxiety disorders. To identify NPSR antagonists, we developed a cell-based cAMP assay. NPS can stimulate the production of cAMP in Chinese hamster ovary cells stably expressing NPS receptor. This change in intracellular cAMP level can be detected by a homogeneous LANCE cAMP assay based on the TR-FRET (time resolved fluorescence resonance energy transfer) between a europium-labeled cAMP tracer complex and a cAMP-specific antibody labeled with Alexa Fluor 647. The europium-labeled cAMP tracer complex is formed by the tight interaction between Biotin-cAMP (b-cAMP) and streptavidin labeled with Europium-W8044 chelate (Eu-SA). Light pulse at 320 nm excites the europium of the cAMP tracer and the energy emitted is transferred to the Alexa molecule bound to the cAMP antibody, generating a TR-FRET signal at 665 nm. Residual energy from the europium will produce a light at 620 nm. The native unlabeled cAMP from cell lysates competes with the europium-cAMP tracer for antibody binding and reversely reduces the emission signal of Alexa by interrupting FRET between the two labeled molecules. Both emission signals from the FRET donor (620 nm) and the acceptor (665 nm) can be detected by a plate reader in the TRF mode. Expression of result in fluorescence ratio (665 nm/620 nm) helps to normalize differences due to cell density and reagent dispensing. This assay was successfully optimized to a 1536-well plate format. Select compounds from the primary screen (AID 1461) were chosen for confirmation based on potency, efficacy, SAR, and activity across other assays in PubChem and at NCGC. Other compounds are analogs of active compounds from the primary sceen.
NCGC Assay Protocol Summary: A Chinese hamster ovary (CHO) cell line stably expressing the NPS receptor (CHO-NPSR) was obtained from Dr. Heilig lab at NIAAA and maintained in F-12 Kaighn's media (Invitrogen, Carlsbad, CA, 21127) supplemented with 10 % FBS, 100 units/ml penicillin, 100 ug/ml streptomycin and 250 ug/ml geneticin at 37C, 5% CO2 in a humidified atmosphere. Before the assay, aliquots of cells were frozen and stored at -135C. The assay was performed in 1536-well format. Data are reported for both the ratio of the two emission wavelengths, and also for the component 'donor' channel, Em2=620. […] IC50 values were determined from concentration-response data modeled with the standard Hill equation. NPS 1536-well assay protocol: (1) Fresh or frozen CHO-NPSR cells were suspended in F-12 Kaighn's media supplemented with 10 % FBS, 100 units/ml penicillin and 100 ug/ml streptomycin. Cells were plated at 4 ul/well (1200 cells) to white, tissue culture treated 1536-well plates, and then cultured at 37C, 5 % CO2 for 16 to 30 hours. (2) Add 23 nl/well of compound in DMSO solution. The final titration for each compound was between 0.6 nM and 46 uM. (3) Add 1 ul of stimulation reagent (1X HBSS buffer, 5 mM HEPES, 0.1% BSA, 500 uM RO-201724 (Sigma-Aldrich, B8279), 1.5% Alexa 647-labeled anti-cAMP antibody (from Perkin Elmer), 100 nM NPS) (4) Incubation at 37C, 5 % CO2 for 60 min. (5) Add 1 ul/well detection reagent. […]
Background: Time-resolved FRET reads energy transfer from a long-lived donor to a nearby acceptor.
Turning to `CCOC(=O)c1cnc(-n2nc(C)cc2C)nc1NC1CCCC1`, the Potency result was “inactive”.

As to `CCOC(=O)CCCC(=O)Nc1ncnc2c1C(c1ccccc1)c1c(ccc3ccccc13)O2` (stereo not given), the Potency is 2 µM (active).

In the case of `O=C(COC(=O)c1ccccc1C(=O)c1ccc(Cl)c([N+](=O)[O-])c1)NC1CCCCCC1`, the Potency was 4.47 µM (active) and 8.91 µM (active).

Consider `Cc1ccc(/C=C2\SC(=S)N(CC(=O)Nc3ncc(Cc4ccccc4Cl)s3)C2=O)cc1`, for which the Potency entry was “inactive”.

Consider `N=c1c2c(ccn1CCCc1ccccc1)Oc1ccc3ccccc3c1C2c1ccccc1` (stereo not given), for which the Potency was 1.58 µM (active).

Regarding `CCOC(=O)c1cnc(-n2nc(C)cc2C)nc1Nc1ccc(C)cc1`, the Potency entry was “inactive”.

As to `CC(=O)n1nc2nc(C)cc(C)c2c1N`, the Potency entry was “inactive”.

As for `CCn1cc(C(=O)NCC2CCCO2)c(=O)c2cc(S(=O)(=O)N3CCCCCC3)ccc21` (stereo not given), the Potency result was “inactive”.

On to `O=C(NCc1ccccc1)Nc1ncnc2c1C(c1ccccc1)c1c(ccc3ccccc13)O2` (stereo not given), for which the Potency is 2.24 µM (active).

Turning to `CCOC(=O)C1CCCN(c2ncnc3c2oc2ccccc23)C1` (stereo not given), the Potency was 50.1 µM (active) and 12.6 µM (active).

Consider `CCSc1nc2c(c(=O)n1Cc1ccccc1)SC(C)C2` (stereo not given), for which the Potency result was “inactive”.

As to `O=C(CSc1n[nH]c(-c2cccnc2)n1)Nc1ccnc2ccccc12`, the Potency result was “inactive”.

As to `O=C1Nc2ccc(S(=O)(=O)N3CCCC3C(=O)O)c3cccc1c23` (stereo not given), the Potency entry was “inactive”.

In the case of `NC(=O)c1ccsc1NC(=O)c1ccc(S(=O)(=O)N2CCCC2)cc1`, the Potency entry is “inactive”.

Turning to `COc1ccc(N2C3=C(CC4=C2CC(C)(C)CC4=O)C(=O)CC(C)(C)C3)cc1`, the Potency entry was “inactive”.

For the compound `S=C(Nc1ccccn1)c1ccccn1`, the Potency result is “inactive”.

On to `Cc1cc(C)n(-c2nc(NC(C)C)nc(NC(C)C)n2)n1`, for which the Potency entry was “inactive”.

In the case of `COc1ccc(CCNC(=O)CC(c2ccccc2)c2cccc(C)c2O)cc1OC` (stereo not given), the Potency result is “inactive”.

As to `CCC(=O)O[C@]1(C(=O)CCl)[C@@H](C)C[C@H]2[C@@H]3CCC4=CC(=O)C=C[C@]4(C)[C@@]3(F)[C@@H](O)C[C@@]21C`, the Potency is 11.2 µM (active).

For the compound `Nc1ncnc2c1C(c1ccccc1)c1c(ccc3ccccc13)O2` (stereo not given), the Potency is 1 µM (active).

In the case of `Cn1c(COc2ccccc2)nnc1SCc1cc(=O)[nH]c2ccccc12`, the Potency result was “inactive”.

Consider `O=C1CC(NCc2ccncc2)C(=O)N1c1ccccc1` (stereo not given), for which the Potency result was “inactive”.

As to `N#CC(C#N)=c1ccc2c(c1)NC1(CCCCC1)N=2`, the Potency result was “inactive”.

`O=C(CSC1=NCCS1)Nc1ccnc2ccccc12`: the Potency entry is “inactive”.

`COc1cc(/C=C2\SC(c3ccc(C)cc3)=NC2=O)cc(OC)c1O`: the Potency is 10 µM (active).

For the compound `CN(CC(=O)NCc1ccc(F)cc1)S(=O)(=O)c1cccc2nsnc12`, the Potency result is “inactive”.

As for `O=C1OC(c2ccccc2)(c2ccccc2)N2CCN(C(=O)NCc3ccc(F)cc3)CC12` (stereo not given), the Potency was 0.0251 µM (active).

As for `CC(C)Cc1nc(N2CCN(C(=O)c3ccccc3)CC2)c(C#N)c2c1CCC2`, the Potency entry is “inactive”.

For `N=C1c2ccccc2CN1c1ccc(N2CCOCC2)c(S(=O)(=O)Nc2ccc(Cl)cc2)c1`, the Potency was 4.47 µM (active).

As for `COCCCn1cnc2c(c1=O)c1nc3ccccc3nc1n2CCc1ccccc1`, the Potency result was “inactive”.

As for `CC1=C/C(=N\NC(=S)Nc2cccnc2)CC(C)(C)C1`, the Potency result was “inactive”.

In the case of `O=[N+]([O-])c1ccc(-c2nc(C(Cl)Cl)c3ccccc3n2)cc1`, the Potency entry was “inactive”.

In the case of `O=C(c1ccccc1-c1nc2ccccc2[nH]1)N1CCCCC1`, the Potency result was “inactive”.

On to `CC1C(c2ccccc2)N(C)C(c2ccccc2)CC1(O)c1ccccc1` (stereo not given), for which the Potency entry is “inactive”.

For the compound `N=c1c2c(ncn1-c1ccccc1)Oc1ccc3ccccc3c1C2c1ccc2c(c1)OCO2` (stereo not given), the Potency was 2.51 µM (active).

Take `CC(=O)c1c(C(C)=O)c(C)n(NC(=O)c2cccnc2)c1C`: the Potency result was “inactive”.

As for `CCC(Sc1ccc2nnc(-c3cccnc3)n2n1)C(=O)O` (stereo not given), the Potency result is “inactive”.

For the compound `Cc1ccc2nc3ccc(N4CCCCCCC4)nn3c(=O)c2c1`, the Potency result was “inactive”.

As to `Nc1ccc(-c2nc3c(Cl)cc(N)cc3[nH]2)cc1`, the Potency entry is “inactive”.

Turning to `N#CC1=C(NC=NCc2ccccc2)Oc2ccc3ccccc3c2C1c1ccccc1` (stereo not given), the Potency was 1.58 µM (active).

(Values after PubChem BioAssay AID1491 (National Center for Advancing Translational Sciences (NCATS), 2009).)
